Measurements: PubChem BioAssay
This is one part of the list. Unmarked numbers belong to inactive results. Calls of active or inactive are those of the source. Rule as the data show it, unless noted: active = inhibition above about 13%; inactive = the rest.

tested on: not listed separately; experiment: BSA probe fluorescence interference – biochemical, TAMRA-labeled BSA, counter-screen for TCR-CD3 interaction inhibitor project (AID 652035; in the data active = inhibition above about 23%;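 also: 0% = buffer low control and 100% = reference high control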); settings: TAMRA-labeled BSA probe fluorescence counterscreen; at 9.4 µM; stronger effect = higher value

SMILES | inhibition
CN1CCN(/N=C/c2ccc(C#N)cc2)CC1 | 1.63%
Cc1cc2ccccc2n1CCNC(=O)COc1ccc2ccccc2c1 | 8.77%
CCC(=O)NC(=S)Nc1ccc(NC(=O)c2ccco2)c(Cl)c1 | 3.69%
COc1ccccc1C(=O)NNC(=O)c1ccc(NC(=O)c2ccccc2)cc1 | -8.35%
C/C=C/C=C/C(=O)O | 3.35%
CN(C)CCNC(=O)C(C(=O)c1ccccc1)n1ccccc1=O (centres undefined) | -0.25%

tested on: T-cell receptor (TCR)-CD3 interaction, human; experiment: blockers of TCR binding to CD3 – biochemical, fluorescence, TAMRA-labeled TCR probe, confirmation (AID 652036; in the data active = inhibition above about 19%); settings: TAMRA-labeled TCR probe fluorescence binding assay; at 9.4 µM; stronger effect = higher value

SMILES | inhibition
CN1CCN(/N=C/c2ccc(C#N)cc2)CC1 | 2.78%
Cc1cc2ccccc2n1CCNC(=O)COc1ccc2ccccc2c1 | 2.99%
CCC(=O)NC(=S)Nc1ccc(NC(=O)c2ccco2)c(Cl)c1 | 13.4%
COc1ccccc1C(=O)NNC(=O)c1ccc(NC(=O)c2ccccc2)cc1 | 35.5% (active)
C/C=C/C=C/C(=O)O | 6.03%
CN(C)CCNC(=O)C(C(=O)c1ccccc1)n1ccccc1=O (centres undefined) | 2.79%

tested on: not listed separately; experiment: VP16-driven transactivation reporter suppression – cell-based, luminescence, HEK293, counter-screen for COUP-TFII antagonist project (AID 687007); settings: HEK293 Gal4-VP16 luciferase reporter, at 8.5 µM, stronger effect = higher value

SMILES | inhibition
Cc1nc(C(=O)NCc2ccccc2)sc1C1(C)CC(c2cccnc2)=NO1 (centres undefined) | -2.73%
O=C(Nc1ccc(S(=O)(=O)N2CCOCC2)cc1)C1CCN(S(=O)(=O)c2ccc(Cl)cc2)CC1 | 0.86%
Cc1ccccc1OCC(=O)Nc1ccc(N2CCN(C(=O)C(C)C)CC2)c(Cl)c1 | -4.24%
COc1ccc(NC(=O)C2Cc3c(-c4cccc(NC(C)=O)c4)ccnc3O2)cc1OC (centres undefined) | -1.35%
Cc1ccc(CNC(=O)Nc2nnc([C@H]3C[C@H](O)[C@@H](CO)O3)s2)cc1 | -1.25%
Cc1ccc(Nc2nc(CSc3nnc(-c4ccncc4)n3-c3ccccc3C)cs2)cc1 | -8.65%
O=C(Nc1ccc(S(=O)(=O)NCC2CCCO2)cc1)c1ccc(F)cc1 (centres undefined) | 3.93%
c1ccc(Cc2ccc(OCCn3ccnc3)cc2)cc1 | -6.15%
NS(=O)(=O)c1ccc(CCNc2nc(C(F)(F)F)nc3ccccc23)cc1 | -10.4%
CN(C(=O)c1cccc(NC(=O)Cc2cccc([N+](=O)[O-])c2)c1)C1CCCCC1 | -3.36%
NS(=O)(=O)c1ccc(CCNC(=O)c2ccc(Cl)c(S(=O)(=O)N3CCCCCC3)c2)cc1 | 5.82%
CCOC(=O)N1CCN(C(=O)C[C@@H]2C(=O)N(CCc3ccc(Cl)cc3)C3=CCCC[C@]32C(=O)OCC)CC1 | -8.45%
COc1ccc(OC)c(CNC(=O)Cn2nc(C)c3c(C)n(-c4ccc(C)cc4)nc3c2=O)c1 | -4.78%
CN(c1cccc(NC(=O)c2ccc(CN3CCc4ccccc4C3)cc2)c1)S(C)(=O)=O | 4.04%
CCCCn1c(SCc2ncc(-c3ccccc3)o2)nc2cc(S(N)(=O)=O)ccc21 | 6.53%
CCN(CC)P(=O)(C(NC(=O)OC)C(F)(F)C(F)(F)C(F)(F)C(F)F)N(CC)CC (centres undefined) | 7.83%
Cc1ccccc1CS(=O)(=O)Cc1ccc(C(=O)Nc2ccc(Cl)cc2)o1 | -1.58%
CCC(=O)Nc1ccc(C(=O)CSc2nnc(CNc3ccc(Cl)cc3)o2)cc1OC | -6.4%
O=C(c1cc(C(=O)N2CCN(c3ccc(F)cc3)CC2)cc([N+](=O)[O-])c1)N1CCN(c2ccc(F)cc2)CC1 | -2.78%
Cc1ccc(OCC(=O)Nc2ccc(N3CCN(C(=O)c4ccco4)CC3)cc2)c(C)c1 | 4.51%
Cc1ccc(-n2nc3c(=O)n(C(C)C(=O)NCc4ccc5c(c4)OCO5)nc(C)c3c2C)cc1 (centres undefined) | -6.28%
CCOC(=O)C1(CCOc2ccccc2)CCN(Cc2cc(OC)cc(OC)c2)CC1 | 6.8%
N#CC(C#N)=CN=c1ccn(Cc2ccc(Cl)cc2Cl)cc1 | -2.5%
CCc1ccc(-c2nc(SCC(=O)NC3CCCC3)n[nH]2)cc1 | -22.9%
CN(CCc1ccccc1)C(=O)c1cccc(NC(=O)Cc2cccc(NC(=O)C3CCCN(C(=O)CCc4ccccc4)C3)c2)c1 (centres undefined) | -3.76%
COc1cc(/C=C/C(=O)n2cnc3ccccc32)cc(OC)c1OC | -14.2%
Cc1ccc(NC(=O)C2CC(=O)N(c3ccc4c(c3)OCCO4)C2)cc1S(=O)(=O)N1CCCCCC1 (centres undefined) | -2.18%
